Experimental data published in PubChem BioAssay (EPA / NIEHS).
Results filed as inconclusive are left out. The source made the active and inactive calls. How the source made its calls, unless noted: active means hit-call score of the fitted dose curve at least 0.9, where 1 is the maximum; inactive means score below 0.9.

What was measured:
[1] = ACEA_ER_80hr: ACEA Biosciences xCELLigence Real-Time Cell Analysis on Estrogen Receptor Agonism for Proliferation (AID 2282667; active means hit-call score of the fitted dose curve at least 0.9, where 1 is the maximum); details: T47D proliferation, impedance (xCELLigence), 80 h
Outline: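 Estrogen-driven proliferation is captured as electrode impedance in T47D cells 80 h after compound addition. Test articles ran at 8 concentrations, 1:4 dilutions from 100 uM final, in two replicate plates.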

[2] = ATG_CRE_CIS: Attagene CIS-FACTORIAL HepG2 Assay for human cAMP Responsive Element (CRE) binding protein 3 (AID 2282926); details: HepG2 CRE cis-reporter, Attagene multiplexed mRNA; actives raise or lower the signal
Outline: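 Transfected HepG2 were treated for 24 hours, then RNA was extracted and reporter cDNA amplified with sequence-specific primers. Labelled fragments were separated by capillary electrophoresis, and the CRE signal was fitted bidirectionally with DMSO as baseline.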

[3] = target: CCAAT/enhancer-binding protein beta (Homo sapiens) (UniProt P17676); assay: ATG_C_EBP_CIS: Attagene CIS-FACTORIAL HepG2 Assay for human CCAAT/Enhancer Binding Protein (C/EBP) beta (AID 2282927); details: HepG2 Attagene cis-factorial transcription factor reporter; actives raise or lower the signal
CCAAT/enhancer-binding protein beta (Homo sapiens), sequence (P17676 whole entry, looked up): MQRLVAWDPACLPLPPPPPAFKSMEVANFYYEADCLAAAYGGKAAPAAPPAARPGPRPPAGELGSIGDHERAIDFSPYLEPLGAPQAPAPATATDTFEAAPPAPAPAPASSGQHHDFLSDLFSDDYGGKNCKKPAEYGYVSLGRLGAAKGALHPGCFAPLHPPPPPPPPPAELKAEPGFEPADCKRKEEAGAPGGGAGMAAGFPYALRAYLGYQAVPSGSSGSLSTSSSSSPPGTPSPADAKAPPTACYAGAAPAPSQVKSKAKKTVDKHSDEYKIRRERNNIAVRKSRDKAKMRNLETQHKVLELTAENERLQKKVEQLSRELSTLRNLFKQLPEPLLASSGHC
Outline: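 HepG2, transient MRTU transfection, 24 h treatment. RT-PCR plus CE fluorescence; DMSO negative control, bidirectional fit.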

[4] = ATG_CMV_CIS: Attagene CIS-FACTORIAL HepG2 Assay for human CMV (Internal Marker) (AID 2282928); details: HepG2 CMV promoter reporter, transcription factor profiling; actives raise or lower the signal;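 further: endpoint acts as a background internal control marker rather than a target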
Outline: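 Cell system: HepG2, transiently transfected multiple reporter units under cis promoters. Exposure: 24 h. Detection: RT-PCR, FAM labeling, HpaI digestion, capillary electrophoresis. Analysis: bidirectional, DMSO baseline.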

[5] = ATG_DR4_LXR_CIS: Attagene CIS-FACTORIAL HepG2 Assay for human Liver X Receptor (LXR), DR4 submotif (AID 2282929); details: HepG2 Attagene DR4 cis-reporter, mRNA transcription; actives raise or lower the signal
Outline: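 Readout: reporter transcript fluorescence after RT-PCR and capillary electrophoresis, fitted bidirectionally against DMSO controls. Human HepG2 liver cells carried transiently transfected multiplexed reporter constructs; endogenous transcription factor activity measured 24 h post-dosing.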

[6] = target: Aryl hydrocarbon receptor (Homo sapiens) (UniProt P35869); assay: ATG_Ahr_CIS: Attagene CIS-FACTORIAL HepG2 Assay for human Aryl Hydrocarbon Receptor (Ahr) (AID 2282930); details: HepG2 AhR cis-factorial reporter transcription; actives raise or lower the signal
Aryl hydrocarbon receptor (Homo sapiens), sequence (P35869 whole entry, looked up): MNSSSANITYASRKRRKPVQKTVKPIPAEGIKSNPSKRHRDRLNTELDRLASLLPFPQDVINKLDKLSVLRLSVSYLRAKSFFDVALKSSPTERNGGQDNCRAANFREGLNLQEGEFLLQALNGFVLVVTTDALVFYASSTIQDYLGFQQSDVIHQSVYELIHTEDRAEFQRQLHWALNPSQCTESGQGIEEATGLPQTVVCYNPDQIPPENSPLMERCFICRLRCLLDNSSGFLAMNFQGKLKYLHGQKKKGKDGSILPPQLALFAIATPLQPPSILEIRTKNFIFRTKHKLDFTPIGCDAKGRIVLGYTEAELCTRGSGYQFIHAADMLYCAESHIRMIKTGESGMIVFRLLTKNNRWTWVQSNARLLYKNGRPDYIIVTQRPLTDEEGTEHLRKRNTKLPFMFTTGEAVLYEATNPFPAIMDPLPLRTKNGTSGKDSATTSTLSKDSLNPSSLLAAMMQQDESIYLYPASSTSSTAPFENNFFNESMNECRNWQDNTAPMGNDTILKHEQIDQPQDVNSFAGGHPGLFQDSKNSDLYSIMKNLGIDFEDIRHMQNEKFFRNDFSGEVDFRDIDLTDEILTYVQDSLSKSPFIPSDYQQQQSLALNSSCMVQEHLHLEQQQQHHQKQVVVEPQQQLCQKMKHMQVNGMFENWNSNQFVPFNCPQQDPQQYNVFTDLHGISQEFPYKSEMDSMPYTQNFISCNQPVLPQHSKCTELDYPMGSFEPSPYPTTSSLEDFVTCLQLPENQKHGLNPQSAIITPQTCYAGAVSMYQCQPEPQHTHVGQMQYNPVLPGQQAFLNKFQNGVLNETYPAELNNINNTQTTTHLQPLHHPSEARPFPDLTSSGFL
Outline: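 Endogenous factor activity is tracked through cis-promoter reporter units transfected into HepG2 cells. Transcript levels at 24 h are read by fluorescent RT-PCR and capillary electrophoresis, with activity in either direction scored relative to DMSO.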

[7] = ATG_AP_1_CIS: Attagene CIS-FACTORIAL HepG2 Assay for human Activator Protein 1 (AP-1) (AID 2282931); details: HepG2 Attagene cis-factorial AP-1 reporter mRNA; actives raise or lower the signal
Outline: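 Reporter transcripts were measured 24 h after dosing by RT-PCR and capillary electrophoresis of fluorescent fragments. Cells: HepG2 carrying transfected cis-regulated reporter constructs reading endogenous factor activity. Gain or loss fitted against DMSO.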

[8] = ATG_AP_2_CIS: Attagene CIS-FACTORIAL HepG2 Assay for human Activator Protein 2 (AP-2) (AID 2282932); details: HepG2 AP-2 cis-reporter, Attagene transcription factor profiling; actives raise or lower the signal
Outline: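 HepG2 cells transiently transfected with cis-element reporter units and exposed for 24 h. Reporter mRNA measured by RT-PCR, FAM labelling, HpaI digestion and capillary electrophoresis. Changes in either direction fitted relative to DMSO.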

[9] = ATG_BRE_CIS: Attagene CIS-FACTORIAL HepG2 Assay for human Bone Morphogenetic Protein (BMP) Response Element (BRE) (AID 2282933); details: HepG2 BMP response element reporter, Attagene transcription factor profiling; actives raise or lower the signal
Outline: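 Endogenous transcription factor activity read in transiently transfected HepG2 cells after 24 h chemical exposure. Bidirectional curve fitting against DMSO; readout is reporter transcript level by RT-PCR with capillary electrophoresis of labelled products.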

[10] = target: Retinoic acid receptor alpha (Homo sapiens) (UniProt P10276); assay: ATG_DR5_RAR_CIS: Attagene CIS-FACTORIAL HepG2 Assay for human Retinoic Acid Receptor Alpha (RARE), DR5 submotif (AID 2282934); details: HepG2 Attagene cis-factorial RARE DR5 reporter, mRNA; actives raise or lower the signal;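 on AC50: reporter responds to endogenous RAR alpha beta and gamma in HepG2 not RARA alone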
Retinoic acid receptor alpha (Homo sapiens), sequence (P10276 whole entry, looked up): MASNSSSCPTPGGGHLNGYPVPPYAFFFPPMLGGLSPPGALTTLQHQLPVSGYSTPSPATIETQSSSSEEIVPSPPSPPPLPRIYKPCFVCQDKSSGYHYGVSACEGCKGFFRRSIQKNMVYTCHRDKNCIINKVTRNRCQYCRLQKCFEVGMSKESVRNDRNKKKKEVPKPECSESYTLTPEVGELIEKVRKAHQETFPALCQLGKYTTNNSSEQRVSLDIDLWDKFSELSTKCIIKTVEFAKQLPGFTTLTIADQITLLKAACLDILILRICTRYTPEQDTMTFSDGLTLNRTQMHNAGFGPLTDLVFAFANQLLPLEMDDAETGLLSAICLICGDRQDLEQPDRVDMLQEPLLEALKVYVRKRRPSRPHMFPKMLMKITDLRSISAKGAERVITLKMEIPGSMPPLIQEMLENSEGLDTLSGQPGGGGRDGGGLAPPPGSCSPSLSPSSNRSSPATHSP
Outline: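 After 24 h of chemical exposure, transiently transfected HepG2 cells were lysed for total RNA; the DR5-regulated reporter transcript was quantified via RT-PCR and capillary electrophoresis, with activity fitted bidirectionally against DMSO.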

[11] = target: Transcription factor E2F1 (Homo sapiens) (UniProt Q01094); assay: ATG_E2F_CIS: Attagene CIS-FACTORIAL HepG2 Assay for human E2F Transcription Factor 1 (AID 2282935); details: HepG2 Attagene cis-reporter, E2F reporter RNA transcripts; actives raise or lower the signal
Transcription factor E2F1 (Homo sapiens), sequence (Q01094 whole entry, looked up): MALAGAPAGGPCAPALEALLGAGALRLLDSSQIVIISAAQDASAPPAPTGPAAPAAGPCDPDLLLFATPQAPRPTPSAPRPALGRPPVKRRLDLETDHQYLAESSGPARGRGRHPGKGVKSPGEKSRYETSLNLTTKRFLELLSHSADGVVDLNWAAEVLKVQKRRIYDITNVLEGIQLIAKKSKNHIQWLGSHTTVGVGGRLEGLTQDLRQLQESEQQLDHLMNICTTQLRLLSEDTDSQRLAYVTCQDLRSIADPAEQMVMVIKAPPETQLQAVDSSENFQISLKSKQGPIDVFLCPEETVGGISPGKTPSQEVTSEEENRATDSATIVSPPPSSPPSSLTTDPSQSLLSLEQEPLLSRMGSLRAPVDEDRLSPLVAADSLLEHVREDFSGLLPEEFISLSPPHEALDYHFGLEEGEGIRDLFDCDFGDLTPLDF
Outline: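 Endogenous E2F1 activity read through cis-promoter reporter units transfected into HepG2. After 24 h compound treatment, reporter mRNA measured by RT-PCR, HpaI digestion and capillary electrophoresis. Bidirectional fit versus DMSO.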

[12] = ATG_E_Box_CIS: Attagene CIS-FACTORIAL HepG2 Assay for human Enhancer Box (E-box) (AID 2282936); details: HepG2 E-box cis-reporter transcription, actives raise or lower the signal
Outline: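 HepG2 cells transiently transfected with multiplexed cis-element reporter units, dosed 24 h; reporter mRNA quantified by RT-PCR, 6-FAM labelling, HpaI digestion and capillary electrophoresis. E-box (USF1) signal fitted bidirectionally vs DMSO.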

[13] = ATG_M_61_CIS: Attagene CIS-FACTORIAL HepG2 Assay for M61 Transcription Factor (Internal Marker) (AID 2282937); details: HepG2 Attagene CIS-FACTORIAL M61 internal marker reporter; actives raise or lower the signal
Outline: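 Readout: fluorescent reporter mRNA fragments resolved by capillary electrophoresis after RT-PCR. Transiently transfected human HepG2 cells carried MRTU constructs reporting endogenous TF activity; 24 h chemical exposure; gain or loss of signal fitted relative to DMSO.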

[14] = ATG_EGR_CIS: Attagene CIS-FACTORIAL HepG2 Assay for human Early Growth Response 1 (EGR1) (AID 2282938); details: HepG2 Attagene CIS-FACTORIAL EGR reporter mRNA; actives raise or lower the signal
Outline: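 Read-out: fluorescent reporter-mRNA fragments resolved by capillary electrophoresis after RT-PCR, 24 h post-dose in transiently transfected HepG2. Endogenous transcription-factor activity reported via cis-element-regulated reporter units; gain or loss fitted relative to DMSO.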

[15] = ATG_M_19_CIS: Attagene CIS-FACTORIAL HepG2 Assay for M19 Transcription Factor (Internal Marker) (AID 2282939); details: HepG2 Attagene CIS-FACTORIAL M19 internal marker reporter; actives raise or lower the signal
Outline: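 Internal marker readout, fitted in both directions against DMSO, from HepG2 cells carrying transfected cis-element reporter constructs; RT-PCR and capillary electrophoresis of reporter mRNA after 24 h exposure.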

[16] = ATG_ERE_CIS: Attagene CIS-FACTORIAL HepG2 Assay for Estrogen Response Element (ERE) (AID 2282940); details: HepG2 ERE cis-reporter, Attagene RNA transcript; actives raise or lower the signal
Outline: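 After 24 h compound treatment, RNA from transfected HepG2 cells was reverse-transcribed, reporter cDNA PCR-amplified, FAM-labelled, HpaI-cut and resolved by capillary electrophoresis. ERE-driven cis reporter transcripts reflect endogenous factors; gain or loss scored against DMSO.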

[17] = ATG_Ets_CIS: Attagene CIS-FACTORIAL HepG2 Assay for human Erythroblast Transformation Specific (ETS) (AID 2282941); details: HepG2 ETS cis-reporter transcription, actives raise or lower the signal
Outline: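 After transient cis-reporter transfection, HepG2 cells receive test chemical for 24 h. Reporter mRNA levels, measured by RT-PCR and capillary electrophoresis fluorescence, are analysed bidirectionally relative to the DMSO baseline.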

[18] = target: Hepatocyte nuclear factor 3-beta (Homo sapiens) (UniProt Q9Y261); assay: ATG_FoxA2_CIS: Attagene CIS-FACTORIAL HepG2 Assay for human Forkhead box A2 (FOXA2) (AID 2282942); details: HepG2 cis-reporter transcription factor activity, 24 h; actives raise or lower the signal
Hepatocyte nuclear factor 3-beta (Homo sapiens), sequence (Q9Y261 whole entry, looked up): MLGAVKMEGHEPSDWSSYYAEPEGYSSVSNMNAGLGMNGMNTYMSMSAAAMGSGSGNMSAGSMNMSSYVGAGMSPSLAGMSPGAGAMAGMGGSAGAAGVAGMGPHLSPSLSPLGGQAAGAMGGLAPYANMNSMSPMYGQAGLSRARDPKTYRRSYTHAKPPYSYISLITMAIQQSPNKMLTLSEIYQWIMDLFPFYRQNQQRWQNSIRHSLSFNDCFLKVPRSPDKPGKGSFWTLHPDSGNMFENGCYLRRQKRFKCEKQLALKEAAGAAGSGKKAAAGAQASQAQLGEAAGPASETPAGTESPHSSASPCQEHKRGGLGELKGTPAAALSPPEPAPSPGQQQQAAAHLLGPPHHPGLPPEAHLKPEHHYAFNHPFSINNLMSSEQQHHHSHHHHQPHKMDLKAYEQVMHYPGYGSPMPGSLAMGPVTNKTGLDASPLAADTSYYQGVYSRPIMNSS
Outline: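 Readout: fluorescent reporter transcripts resolved by capillary electrophoresis after RT-PCR. Transiently transfected HepG2, 24 h compound exposure, endogenous TF activity at cis promoter elements. Gain or loss of signal fitted relative to DMSO.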

[19] = ATG_FoxO_CIS: Attagene CIS-FACTORIAL HepG2 Assay for human Forkhead box O (FoxO) (AID 2282943); details: HepG2 Attagene cis-reporter, FoxO element, mRNA; actives raise or lower the signal
Outline: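 Transfected HepG2 reporter cells exposed to test chemical for 24 h; reporter RNA measured by reverse transcription, PCR and fluorescent capillary electrophoresis; curves fitted for increases and decreases against DMSO.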

[20] = ATG_GATA_CIS: Attagene CIS-FACTORIAL HepG2 Assay for human GATA Binding Protein (AID 2282944); details: HepG2 GATA cis-element reporter, Attagene multiplex mRNA; actives raise or lower the signal
Outline: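 Reporter transcripts from a GATA cis-regulated unit, among multiplexed reporters in transfected HepG2 cells, were measured by RT-PCR with capillary electrophoresis after 24 h dosing. Induction or loss scored relative to DMSO.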

Measured: AC50

CC(=O)C=O
inactive: all assays above

CN1CN(C)CN(C)C1
active: [5] 135 µM
inactive: all other assays above

CCC(=O)OC(C)c1ccccc1 (configuration not stated)
not listed: [18]
inactive: all other assays above

O=C(Cl)C(F)(F)C(F)(F)C(F)(F)C(F)(F)C(F)(F)C(F)(F)C(F)(F)F
active: [1] 19.7 µM | [4] 63.3 µM | [7] 66.7 µM | [16] 47.5 µM
not listed: [10]
inactive: all other assays above

OCCC(O)CO (configuration not stated)
inactive: all assays above

CC(C)(C)C(=O)C1C(=O)c2ccccc2C1=O
active: [1] 10.4 µM | [2] 57.9 µM | [4] 30.1 µM | [6] 34.6 µM | [7] 30.3 µM | [10] 31.9 µM
inactive: all other assays above

O=C(O)C(F)(F)C(F)(F)C(F)(F)C(F)(F)C(F)(F)C(F)(F)C(F)F
active: [16] 64 µM
not listed: [18]
inactive: all other assays above
